Assay outcomes as filed in PubChem BioAssay.
DT40 TDP1 no CPT – qHTS for Inhibitors of human tyrosyl-DNA phosphodiesterase 1 (TDP1): qHTS in cells in absence of CPT. DT40 Tdp1-/- hTDP1 cells, no CPT, ATP luminescence, 48 h. Potency, µM (doses to about 46.2 µM), for inactives: at the highest dose activity change, negative = growth inhibition, most hits filed as inhibitors. actives 15% (n = 420,000); note: potency is the fitted concentration of half-maximal effect; nearly all actives have a fitted effect of over 55% in size
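Seeded 400 DT40-hTDP1 cells/well (vehicle DMSO, no 20 nM CPT); pinned compounds; ≥48 hr at 37 °C; CellTiter-Glo luminescence as viability measure.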
TDP1 cell CPT – DT40-hTDP1 cell growth loss with CPT; Potency, µM (doses to about 46.2 µM), inactives show at the highest dose activity change, negative = growth inhibition, actives largely listed as inhibitors; actives 12% (n = 420,000); chicken DT40 Tdp1-/-;hTDP1 cells + 20 nM CPT, ATP luminescence, 48 h; note: potency is the fitted concentration of half-maximal effect; nearly all actives have a fitted effect of over 55% in size
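Cell growth measured by CellTiter-Glo luminescence after a minimum 48 h, 37 C compound exposure with 20 nM CPT in Tdp1-knockout DT40 cells stably expressing hTDP1, seeded 400/well; qHTS titration format.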
HT1080-NT tox – kills 2HG-producing HT-1080-NT fibrosarcoma cells | Potency, µM (titrated, usually from 46.1 µM), for inactives: at the top dose activity, negative = less viability, hits mostly cytotoxic | HT-1080-NT fibrosarcoma viability, CellTiter-Glo ATP luminescence, 48 h | actives 1.6% (n = 360,000);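 note: NT is the 2HG producing partner of a matched IDH1 knockdown line; potency is the fitted concentration of half-maximal effect; 0% = DMSO-treated cells and -100% = media-only wells without cells; nearly all actives have a fitted effect of over 55% in size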
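Fibrosarcoma NT cells, 750 per well in 5% FBS RPMI, were exposed to compound for 48 hours. Viability: CellTiter-Glo luminescence.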
IL1B secr inh – blocks inflammasome-driven IL-1 beta release; actives 4.7% (n = 360,000); AID 743279; activity change, % at 57.5 µM; THP-1 LPS/ATP IL-1B secretion, AlphaLISA, 16 h; stronger effect = lower value; in the data active = activity change below about -50%; inconclusive = mostly about -30% to -49%
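Secreted IL-1B measured by AlphaLISA bead assay after 16 h compound exposure of THP-1 cells; compounds (final up to 57.5 uM) added 1 h before LPS (250 ng/mL) and ATP (1.25 mM) stimulation; lower signal means less secretion.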
HT1080 IDH1KD tx – toxicity to HT-1080 IDH1 knockdown cells (counter line). HT-1080 IDH1 knockdown viability, ATP luminescence, 48 h. Potency, µM (top dose mostly 46.1 µM), inactives show at the top dose activity, negative = toxicity, usual class: cytotoxic. actives 2% (n = 360,000);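 note: potency is the fitted concentration of half-maximal effect; 0% = DMSO wells and -100% = cell-free medium wells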
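Using the IDH1-knockdown HT-1080 line run in the same batch and compound series as the NT line, viability after 48 h at 37 °C was determined by CellTiter-Glo luminescence and expressed as % activity.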
Numbers without * were called inactive; ? = inconclusive; · = not tested or not shown; [ ] = remark or other dose. Shown are actives, neighbours in structure and some others; about 19% of the full set was active somewhere. Unless noted, calls come from the whole dose curve; as a rule, active = well fitted curve in the direction sought with a large enough effect; inconclusive = small, poorly fitted or top-dose-only effect, or another doubt; inactive = no such curve, though single readings can be large; an effect the other way counts as inactive or inconclusive. Unless noted, % is set by controls: 0 for no effect and ±100 for the full control effect.

SMILES | DT40 TDP1 no CPT | TDP1 cell CPT | HT1080-NT tox | IL1B secr inh | HT1080 IDH1KD tx
CCC(=O)Nc1ccc(NC(=S)NC(=O)/C=C/c2ccccc2)cc1 | 7.3µM* | ? | -23% | ? | -13%
CC1CCc2c(sc3ncnc(NS(=O)(=O)c4cccs4)c23)C1 (centres undefined) | -8% | -19% | 25% | 19 | 12%
O=C(CSc1c2c(nc3cc(Cl)ccc13)CCCC2)NCc1ccco1 | 16µM* | 23µM* | -19% | -66* | ?
CCOc1ccc2ccc(OCC)c(/C=N/n3cnnc3)c2c1 | ? | 0% | -25% | -73* | -23%
COC(=O)c1ccc(NC(=O)CSc2cn(CC(=O)N3CCCCC3)c3ccccc23)cc1 | ? | 21µM* | · | · | ·
Cc1noc(C)c1N=Nc1ccc(Br)cc1C(=O)O | -4% | 9% | 25% | 0 | 14%
Cc1cc(C)cc(-n2c(SCC(=O)NC3CCCCC3)nc3c([nH]c4ccccc43)c2=O)c1 | ? | 16µM* | · | · | ·
CSc1ccccc1NC(=O)CN(Cc1ccc(Cl)cc1)S(C)(=O)=O | -23% | -22% | -4% | -63* | 1%
Nc1c(C(=O)NCCN2CCOCC2)c2nc3ccccc3nc2n1CCc1ccccc1 | 21µM* | ? | ? | -59* | ?
O=C(NCc1ccco1)C(c1ccc(F)cc1)N(CC1CCCO1)C(=O)Cn1nnc2ccccc21 (centres undefined) | -25% | -1% | 12% | -1 | 11%
O=C1CC(N2CCOCC2)C(=O)N1c1cccc(Cl)c1 (centres undefined) | -8% | -19% | 15% | 0 | 12%
CCN(C(=O)CSc1nc2cc(C(=O)O)ccc2c(=O)n1Cc1ccccc1)c1ccccc1 | -2% | -9% | 9% | 17 | 0%
CC(C)Oc1ccc(CNC(=O)c2ccc(NC(=O)N3CC(C)Sc4ccccc43)cc2)cc1 (centres undefined) | -106% | 21µM* | · | · | ·
CC(CC(=O)Nc1ncc([N+](=O)[O-])s1)c1ccccc1 (centres undefined) | ? | ? | ? | -63* | ?
CCN(CC)S(=O)(=O)c1ccc(NC(=O)C2c3ccccc3Oc3ccccc32)cc1 | 16µM* | 23µM* | -17% | 9 | -20%
O=C(NCc1ccc(F)cc1)c1cc(C2CCCN(S(=O)(=O)c3ccccc3)C2)on1 (centres undefined) | 16µM* | ? | -3% | -7 | 0%
Fc1ccc(C(c2nnnn2C2CCCCC2)N2CCCC2)cc1 (centres undefined) | -25% | -1% | 2% | 8 | 7%
Cc1ccccc1-c1cc(N(C)Cc2ccco2)ncn1 | -8% | ? | · | · | ·
OC(c1ccc(Cl)c(Cl)c1)c1ncc(-c2ccccc2F)[nH]1 (centres undefined) | ? | ? | -24% | -6 | -30%
Cn1c(SCC(=O)Nc2cccc(S(=O)(=O)NC3=NCCCCC3)c2)nnc1-c1ccncc1 | -5% | -7% | -3% | -4 | -7%
COc1ccc(/C=C2\Sc3ccc(C(=O)N4CCCC4)cc3N(C)C2=O)cc1OC | ? | 7% | -22% | 11 | -1%
O=C(NCC1CCN(Cc2cccc(Cl)c2)CC1)Nc1ccc(F)c(Cl)c1 | ? | -85% | · | · | ·
COc1cc(CC(=O)OCC(=O)NC2CCCC2)cc(OC)c1OC | 14% | -7% | 8% | 6 | 6%
O=C(COc1ccc(/C=N/NC(=O)C(=O)N2CCCCCC2)cc1)Nc1ccccc1Cl | ? | ? | 3% | -6 | -1%
Fc1ccc(-n2cc(-c3ccccc3)c3c(N4CCOCC4)ncnc32)cc1 | 21µM* | 21µM* | -6% | -6 | 8%
SMILES | DT40 TDP1 no CPT | TDP1 cell CPT | HT1080-NT tox | IL1B secr inh | HT1080 IDH1KD tx
CCCCOc1ccc(N(CC(=O)NC2CCCCC2)C(=O)c2snc(C(N)=O)c2N)cc1 | 16µM* | ? | 21% | 16 | 23%
COC(=O)C1OC(=O)C2OC23[C@]2(C)C(OC(C)=O)CC4C(C)(C)C(=O)CC[C@]4(C)C2CC[C@@]13C (some centres undefined) | 3% | -2% | · | · | ·
CCOc1cccc(=O)c2c(C)n(C)c(C)c12 | ? | -45% | 8% | 1 | 2%
C/C(CC(=O)Nc1ccc(Cl)cn1)=N\NC(=O)Cc1cccs1 | -5% | 0% | -15% | 26 | 0%
Cc1cccc2c(N)c3c(nc12)N(C)CC3 | 12µM* | 8.2µM* | 0% | 0 | 4%
COc1cc(NC(=O)Cn2c(=O)oc3cc(S(=O)(=O)N4CCCCCC4)ccc32)cc(OC)c1 | 21µM* | 15µM* | · | · | ·
CCC(=O)NC1Cc2ccccc2C(c2ccccc2)C1 (centres undefined) | ? | -29% | · | · | ·
COc1ccccc1NC(=O)CCCN1C(=O)C(c2ccccc2)Oc2cccnc21 (centres undefined) | ? | 16µM* | 4% | 0 | 2%
CC(C)C(NC(=O)c1c(F)cccc1F)C(=O)OCN1C(=O)c2ccccc2C1=O (centres undefined) | 13% | 3% | 11% | 18 | 1%
O=C(C[C@@H]1C/C=C\C[C@@H](Cc2ccc(F)cc2)C(=O)OCCNC1=O)N[C@H](CO)Cc1ccccc1 | 18µM* | 21µM* | -8% | -19 | -3%
CCN(CC)S(=O)(=O)c1cc(NC(=O)Cn2ncc(Cl)c(Cl)c2=O)ccc1C | 2.3µM* | 3.7µM* | 10µM* | -59* | 7.3µM*
CCOC(=O)C1(NC(=O)C2(N3C(=O)c4ccccc4C3=O)CCCC2)CCCC1 | 3% | -1% | -7% | 3 | -10%
COC(=O)Nc1c(-c2ccccc2)nc2ccc(Cl)cn12 | -16% | -21% | -5% | -2 | 4%
COC1OCC(O)C(NC(=O)N(C)N=O)C1O (centres undefined) | 3% | -11% | 1% | -14 | 3%
O=C(CCn1cnc2onc(-c3ccc(F)cc3)c2c1=O)Nc1cccc(C(F)(F)F)c1 | 16µM* | 16µM* | · | · | ·
CCOC(=O)c1c(C)[nH]c(C(=O)OCC(=O)N2c3ccccc3CC2C)c1C (centres undefined) | 18µM* | ? | -23% | ? | -23%
CCOc1ccc(-c2nc(CN(Cc3ccccc3)C[C@@H]3CCC(=O)N3)c(C)o2)cc1 | 21µM* | ? | ? | -81* | ?
COc1ccc(C2(CNC(=O)c3cccc([N+](=O)[O-])c3)CCOCC2)cc1OC | ? | ? | 2% | 29 | -2%
CCOC(=O)c1c(C2CC2)csc1NC(=O)COC(=O)CCS(=O)(=O)c1ccc(C)cc1 | 6% | 12% | 11% | 0 | 17%
